Results taken from PubChem BioAssay AID1159580 (chemical genetic matrix, 2015).
About 2,000 (36%) of roughly 5,500 compounds were called active. Roughly 18% stayed inconclusive and do not appear here. No stated cut-off is given here; in the data, active means normalized growth mostly below about 0.91 (no sharp cut-off); inconclusive means no clear call, values can overlap the other calls; inactive means mostly above about 0.92. The list shows a part of the results.

Experiment: chemical genetic growth profiling, strain panel (AID 1159580);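 further: tested at 20 µM; growth read once vehicle control cultures reached saturation at 30 °C; 1 = growth at the plate median or of vehicle wells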
Settings: growth OD

Measured: normalized growth

C=C1C2CC[C@@]3(C)[C@H](c4ccoc4)OC(=O)C[C@]13O[C@H]1CC(O)C(C)(C)C(CC(=O)OC)[C@@]21C (stereo not given in full)
inactive: S. cerevisiae deletion strains, locus YJL187C, strain SWE1, stronger effect = lower value 0.971 | S. cerevisiae deletion strains, locus YJR043C, strain POL32, stronger effect = lower value 1.01 | S. cerevisiae deletion strains, locus YJR066W, strain TOR1, stronger effect = lower value 0.922 | S. cerevisiae deletion strains, locus YKL009W, strain mrt4, stronger effect = lower value 1 | S. cerevisiae deletion strains, locus YKL068W, stronger effect = lower value 1.01 | S. cerevisiae deletion strains, locus YKL085W, strain MDH1 (second series), stronger effect = lower value 0.999 | S. cerevisiae deletion strains, locus YKL085W, strain MDH1, stronger effect = lower value 0.999 | S. cerevisiae deletion strains, locus YKL160W, strain elf1, stronger effect = lower value 0.984 | S. cerevisiae deletion strains, locus YKL190W, strain CNB1, stronger effect = lower value 0.987 | S. cerevisiae deletion strains, locus YKR001C, strain vps1, stronger effect = lower value 0.999 | S. cerevisiae deletion strains, locus YKR026C, strain gcn3, stronger effect = lower value 0.985 | S. cerevisiae deletion strains, locus YKR091W, strain srl3, stronger effect = lower value 0.965 | S. cerevisiae deletion strains, locus YLL001W, strain dnm1, stronger effect = lower value 0.989 | S. cerevisiae deletion strains, locus YLL026W, stronger effect = lower value 0.974 | S. cerevisiae deletion strains, locus YLL041C, strain sdh2, stronger effect = lower value 0.971 | S. cerevisiae deletion strains, locus YLR027C, strain aat2, stronger effect = lower value 0.99 | S. cerevisiae deletion strains, locus YLR039C, strain RIC1, stronger effect = lower value 0.963 | S. cerevisiae deletion strains, locus YLR058C, strain SHM2, stronger effect = lower value 1 | S. cerevisiae deletion strains, locus YLR102C, strain apc9, stronger effect = lower value 1.01 | S. cerevisiae deletion strains, locus YLR113W, strain HOG1, stronger effect = lower value 0.996 | S. cerevisiae deletion strains, locus YLR221C, strain rsa3, stronger effect = lower value 0.981 | S. cerevisiae deletion strains, locus YLR258W, strain gsy2, stronger effect = lower value 0.977 | S. cerevisiae deletion strains, locus YLR262C, strain YPT6 (second series), stronger effect = lower value 0.925 | S. cerevisiae deletion strains, locus YLR268W, strain sec22, stronger effect = lower value 1.01 | S. cerevisiae deletion strains, locus YLR320W, strain mms22, stronger effect = lower value 0.97 | S. cerevisiae deletion strains, locus YLR342W, strain FKS1 (second series), stronger effect = lower value 1.02 | S. cerevisiae deletion strains, locus YLR342W, strain FKS1, stronger effect = lower value 0.971 | S. cerevisiae deletion strains, locus YLR357W, strain rsc2, stronger effect = lower value 0.998 | S. cerevisiae deletion strains, locus YLR370C, strain arc18, stronger effect = lower value 0.981 | S. cerevisiae deletion strains, locus YLR371W, strain rom2, stronger effect = lower value 1.02 | S. cerevisiae deletion strains, locus YLR384C, strain iki3, stronger effect = lower value 0.964 | S. cerevisiae deletion strains, locus YLR418C, strain cdc73, stronger effect = lower value 0.998 | S. cerevisiae deletion strains, locus YML016C, strain PPZ1, stronger effect = lower value 1.01 | S. cerevisiae deletion strains, locus YML032C, strain rad52, stronger effect = lower value 1.03 | S. cerevisiae deletion strains, locus YML120C, strain ndi1, stronger effect = lower value 0.99 | S. cerevisiae deletion strains, locus YML124C, strain tub3, stronger effect = lower value 1.01 | S. cerevisiae deletion strains, locus YMR058W, strain fet3, stronger effect = lower value 0.97 | S. cerevisiae deletion strains, locus YMR078C, strain ctf18, stronger effect = lower value 1.01 | S. cerevisiae deletion strains, locus YMR125W, strain sto1, stronger effect = lower value 0.972 | S. cerevisiae deletion strains, locus YMR129W, stronger effect = lower value 0.989 | S. cerevisiae deletion strains, locus YMR205C, strain PFK2, stronger effect = lower value 0.962 | S. cerevisiae deletion strains, locus YMR223W, strain ubp8, stronger effect = lower value 1.01 | S. cerevisiae deletion strains, locus YMR231W, strain pep5, stronger effect = lower value 0.971 | S. cerevisiae deletion strains, locus YMR307W, strain GAS1, stronger effect = lower value 1.06 | S. cerevisiae deletion strains, locus YNL067W, strain RPL9B, stronger effect = lower value 1.01 | S. cerevisiae deletion strains, locus YNL071W, strain lat1, stronger effect = lower value 0.974 | S. cerevisiae deletion strains, locus YNL183C, strain NPR1, stronger effect = lower value 0.974 | S. cerevisiae deletion strains, locus YNL209W, strain ssb2, stronger effect = lower value 0.979 | S. cerevisiae deletion strains, locus YNL233W, strain BNI4, stronger effect = lower value 0.972 | S. cerevisiae deletion strains, locus YNL248C, strain rpa49, stronger effect = lower value 0.971 | S. cerevisiae deletion strains, locus YNL250W, strain rad50, stronger effect = lower value 1.02 | S. cerevisiae deletion strains, locus YNL271C, strain bni1, stronger effect = lower value 1.01 | S. cerevisiae deletion strains, locus YNL298W, strain CLA4, stronger effect = lower value 1.01 | S. cerevisiae deletion strains, locus YNL307C, strain MCK1, stronger effect = lower value 1.01 | S. cerevisiae deletion strains, locus YNL322C, strain KRE1 (second series), stronger effect = lower value 0.985 | S. cerevisiae deletion strains, locus YNR049C, strain mso1, stronger effect = lower value 0.969 | S. cerevisiae deletion strains, locus YNR052C, strain pop2, stronger effect = lower value 1.02 | S. cerevisiae deletion strains, locus YOL012C, strain htz1 1.88 | S. cerevisiae deletion strains, locus YOL147C, strain pex11, stronger effect = lower value 1.02 | S. cerevisiae deletion strains, locus YOR001W, strain rrp6, stronger effect = lower value 0.969 | S. cerevisiae deletion strains, locus YOR061W, strain CKA2, stronger effect = lower value 1 | S. cerevisiae deletion strains, locus YOR069W, strain VPS5, stronger effect = lower value 1.01 | S. cerevisiae deletion strains, locus YOR070C, strain gyp1, stronger effect = lower value 0.978 | S. cerevisiae deletion strains, locus YOR080W, strain dia2, stronger effect = lower value 0.979 | S. cerevisiae deletion strains, locus YOR083W, strain WHI5, stronger effect = lower value 0.981 | S. cerevisiae deletion strains, locus YOR106W, strain vam3, stronger effect = lower value 0.955 | S. cerevisiae deletion strains, locus YOR136W, strain idh2, stronger effect = lower value 1.02 | S. cerevisiae deletion strains, locus YOR144C, strain elg1, stronger effect = lower value 1.03 | S. cerevisiae deletion strains, locus YOR184W, strain ser1, stronger effect = lower value 1.01 | S. cerevisiae deletion strains, locus YOR231W, strain MKK1, stronger effect = lower value 0.991 | S. cerevisiae deletion strains, locus YOR265W, strain rbl2, stronger effect = lower value 0.986 | S. cerevisiae deletion strains, locus YOR270C, strain vph1, stronger effect = lower value 0.878 | S. cerevisiae deletion strains, locus YOR290C, strain snf2, stronger effect = lower value 0.987 | S. cerevisiae deletion strains, locus YOR316C, strain cot1, stronger effect = lower value 1.01 | S. cerevisiae deletion strains, locus YPL051W, strain arl3, stronger effect = lower value 0.975 | S. cerevisiae deletion strains, locus YPL078C, strain atp4, stronger effect = lower value 0.981 | S. cerevisiae deletion strains, locus YPL106C, strain sse1, stronger effect = lower value 0.973 | S. cerevisiae deletion strains, locus YPL240C, strain hsp82, stronger effect = lower value 0.98 | S. cerevisiae deletion strains, locus YPL256C, strain CLN2, stronger effect = lower value 0.939 | S. cerevisiae deletion strains, locus YPR119W, strain clb2, stronger effect = lower value 1.02 | S. cerevisiae deletion strains, locus YPR141C, strain kar3, stronger effect = lower value 1.02 | S. cerevisiae deletion strains, locus YPR163C, strain tif3, stronger effect = lower value 1.02 | S. cerevisiae deletion strains, locus YPR167C, strain met16, stronger effect = lower value 1.01 | S. cerevisiae deletion strains, strain wtn01, stronger effect = lower value 1.01 | S. cerevisiae strains, strain wild type, stronger effect = lower value 0.998
